Shown are actives, neighbours in structure and some others; about 2.8% of the full set was active somewhere.
NSD2 inh – NSD2 (human) methyltransferase inhibition; NSD2 peptide methylation, AlphaScreen, 120 min; 310,000 compounds, 0.54% hits; inhibition, % at 12.5 µM; in the data active = inhibition above about 50%
Shn3 inh set2 – inhibitors of Schnurri-3 3'UTR reporter in osteoblasts; Clone20 osteoblast Shn3 3'UTR firefly luciferase, 24 h; 360,000 compounds, 0.52% hits; inhibition, % at 12.5 µM;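 active = mean inhibition of at least 75% with every replicate also reaching 75%; inconclusive = mean inhibition at least 75% but some replicate below; inactive = mean inhibition below 75%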;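 note: 0% = median of neutral control wells and 100% = pilot-screen positive control compound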
LMP1 NFkB inh – inhibitors of Epstein-Barr LMP1-induced NF-kappaB reporter | 350,000 compounds, 0.69% hits | inhibition, % at 12.5 µM | LMP1-induced NF-kappaB luciferase reporter cells, luminescence; in the data active = inhibition above about 41%; inconclusive = no clear call, values can overlap the other calls;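 note: 0% = neutral control wells and 100% = reference inhibitor control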
PAX8 inh HTS – PAX8 transcriptional activity inhibition. RMG-I TPO-luciferase reporter, SteadyGlo, 24 h. inhibition, % at 12.6 µM. 360,000 compounds, 1.2% hits. AID 652154;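 active = mean replicate inhibition at least 60% with every replicate also reaching 60%; inconclusive = only one of the two criteria is met; inactive = mean below 60% and not all replicates reaching 60%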;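 note: luciferase light reporting Pax8 driven TPO promoter activity; plate controls were median of neutral control wells for no effect and mitoxantrone controls for full effect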
Env fusion inh – blocks HIV Env-driven cell-cell fusion; 360,000 compounds, 1.1% hits; AID 651610; inhibition, % at 12.3 µM; HeLa-JRFL Env/CEM21 cell fusion, luciferase;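 active = mean replicate inhibition score of at least 50 and every replicate individually at or above 50; inconclusive = only one of the two criteria met; inactive = mean below 50 and not all replicates reaching 50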;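 note: 0% = plate neutral controls and 100% = maraviroc near 300 nM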
N-glyco inh – blocks N-linked glycosylation in D54 reporter cells | reporter increase, % at 12.5 µM | 360,000 compounds, 0.23% hits | AID 588692 | D54 ERlucT glycosylation luciferase reporter, 24 h; percent of 100 nM tunicamycin response;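 active = mean luciferase reporter signal, scaled so untreated is 0 and the glycosylation-blocking control 100, at or above a set limit in every replicate; inconclusive = mean reaches the limit but not every replicate does; inactive = mean below the limit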;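 note: luciferase carries N-glycosylation sites so blocking glycosylation raises the light; 0% = median of neutral control wells and 100% = median of 100 nM tunicamycin wells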
An asterisk follows results filed as active; ? = inconclusive; . = no result given; ! = not confirmed by another sample; [ ] = another dose, or the depositor's remark.

SMILES	NSD2 inh	Shn3 inh set2	LMP1 NFkB inh	PAX8 inh HTS	Env fusion inh	N-glyco inh
O=C(C[C@H]1CC[C@@H]2[C@H](COC[C@@H](O)CN2Cc2ccc(F)cc2)O1)NCc1ccccc1Cl	.	.	.	92.4*	.	.
Nc1ncnc2nc[nH]c12	.	-6.2	58.7*!	-10.0	31.9	-2.4
CC1=C(n2ccnc2)CCC1=O	.	-34.4	1.0	-7.0	2.1	86.4*
CC1(C)CC(=O)C=C(C#CC2(O)CCCCC2)C1	.	46.5	-5.8	108.5*	37.4	-2.1
C[C@@H]1CN([C@H](C)CO)C(=O)c2cc(NC(=O)NC3CCCCC3)ccc2O[C@H]1CN(C)C	.	.	.	-1.7	7.0[16.7 µM]	.
CCC(=O)N(C)C[C@H]1Oc2cc(-c3cccc(OC)c3)ccc2S(=O)(=O)N([C@@H](C)CO)C[C@@H]1C	.	.	.	.	-1.6[16.7 µM]	.
CC(=O)N1[C@H](CO)[C@@H](c2ccc(C3=CCCC3)cc2)[C@H]1CNC(=O)CN(C)C	.	.	.	1.1	.	.
Nc1ccc2c(c1)CC(=O)c1ccccc1S2	-0.6	6.2	6.0	92.5*	.	-0.3
CO[C@@H]1CN(C)C(=O)c2cc(NS(=O)(=O)c3ccc(Cl)cc3)ccc2OC[C@@H](C)NC[C@@H]1C	.	.	.	-1.5	-5.2[16.7 µM]	.
COc1ccc(-c2cc(C(=O)N3CCN(S(=O)(=O)c4ccccc4)CC3)[nH]n2)cc1	.	-11.7	-7.6	-9.8	-15.0	-1.5
CC1CC(C)CN(C(=O)c2cc(-c3ccncc3)nc3ccccc23)C1 (stereo not drawn)	.	-7.0	-4.3	14.6	6.5	1.1
COc1ccc2c3c([nH]c2c1)[C@H](CO)N(C(=O)CN(C)C)CC31CCN(Cc2cncnc2)CC1	.	.	.	-37.4	.	.
O=C(Nc1ccc(F)c(Cl)c1)c1cc(C2CCCCN2C(=O)c2ccc(Cl)cc2)on1 (stereo not drawn)	1.1	9.5	.	8.6	14.4	-3.1
Cc1ccc(C(C)C)c(OCCNCc2ccccc2)c1	-3.7	44.9	-1.3	9.0	16.9	-5.5
COc1ccc(/C=N/OCC(=O)NC(c2ccccc2)c2ccccc2)cc1OC	-2.2	81.2	24.6	-0.6	62.0*	-0.8
Nc1nc(SCc2ccccc2)c2ncn(C3OC(CO)C(O)C3O)c2n1 (stereo not drawn)	-0.6	8.1	6.7	-21.9	-3.5	1.8
CCN(CC)c1ccc(/C=C/c2cccc[n+]2C)c(OC)c1	.	89.1*	38.2	95.2*	52.8	27.8*
O=[N+]([O-])c1cccc(COc2ccccc2CN2CCOCC2)c1	.	-13.8	4.3	8.8	55.6*	-0.3
N#CC(c1ccc(Cl)cc1)c1ccc2c(C(F)(F)F)cc(C(F)(F)F)nc2n1 (stereo not drawn)	.	88.7*	52.3*	.	.	-11.3
Cc1ccc2c(c1)C(=O)N1[C@H]3c4cc(Cl)ccc4OC[C@@H]3[C@H](c3ccccc3)[C@]1(C)C(=O)N2	.	25.9	7.9	4.5	-0.9	?
O=C(C[C@@H]1CC[C@H]2[C@@H](COC[C@@H](O)CN2C(=O)c2ccc(F)cc2)O1)NC1Cc2ccccc2C1	.	.	.	1.3	66.9*[16.7 µM]	.
C[C@H]1CN([C@@H](C)CO)C(=O)c2cccc(NC(=O)c3cnccn3)c2O[C@H]1CN(C)S(=O)(=O)c1cccs1	.	.	.	.	-18.5[16.7 µM]	.
Cc1noc(C)c1NC(=O)Nc1ccc2c(c1)C(=O)N([C@H](C)CO)C[C@@H](C)[C@H](CN(C)C)OCCCC[C@H](C)O2	.	.	.	-15.0	14.6[16.7 µM]	.
C=CCN=c1scc(C)n1/N=C/c1ccc(O)c(O)c1	7.5	91.7*	-8.4	-11.7	-75.6	-7.3
COc1ccc(COC(=O)c2cc([N+](=O)[O-])ccc2N2CCOCC2)cc1F	-0.5	31.0	1.3	96.0*	.	10.6
SMILES	NSD2 inh	Shn3 inh set2	LMP1 NFkB inh	PAX8 inh HTS	Env fusion inh	N-glyco inh
C[C@@H](NC(=O)c1nc[nH]c1C(=O)N[C@@H](Cc1ccccc1)C(=O)OC(C)(C)C)c1ccccc1	.	-5.2	-8.0	95.3*	31.8	-3.1
Nc1c2c(nc3ccccc13)N(c1ccccc1)CC2	-1.5	2.3	-9.7	.	.	3.2
C[C@@H]1CCCCO[C@@H](CN(C)S(=O)(=O)c2ccccc2)[C@@H](C)CN([C@@H](C)CO)C(=O)c2cc(NC(=O)c3ccncc3)ccc2O1	.	.	.	2.0	18.2[16.7 µM]	.
C[C@@H]1CN([C@@H](C)CO)S(=O)(=O)c2ccc(C#CC3CCCC3)cc2O[C@H]1CN(C)C(=O)c1cccc(F)c1	.	.	.	.	35.7[16.7 µM]	.
Cc1cc(/C=C\c2ccc3cc(N(C)C)ccc3[n+]2C)c(C)n1-c1ccccc1	.	95.0*	52.2*	.	.	-2.6
CC(=O)c1ccc(OCC(O)CN2CCN(CCN3C(=O)c4cccc5cccc(c45)C3=O)CC2)cc1 (stereo not drawn)	2.0	10.6	-6.7	-36.2	-92.3	56.1*
Cn1nc(C(C)(C)C)cc1C(=O)N1CCCCC1c1cc(C(=O)Nc2ccc(F)c(Cl)c2)no1 (stereo not drawn)	-2.1	85.6*	.	25.0	44.3	-5.6
Nc1nc(N)nc(-c2ccc(Oc3ccccc3)cc2)n1	10.2	-36.1	2.6	.	.	-3.0
Cc1ccc(C(=O)n2c(N)nc3ccccc32)cc1	.	62.2	64.7*	64.8*	-2.3	-21.6
C[C@@H]1CN([C@@H](C)CO)C(=O)Cc2cc(NC(=O)CCC(F)(F)F)ccc2O[C@H]1CN(C)Cc1ccc(Oc2ccccc2)cc1	.	.	.	89.9*	-3.8[16.7 µM]	.
O=C(CN1C(=O)c2ccccc2S1(=O)=O)Nc1ncc(Cl)cc1Cl	2.5	38.9	41.2*	39.1	.	-16.4
COc1ccc2c(c1)[C@H]1[C@H](CO2)[C@H](c2ccccc2)[C@]2(C)C(=O)Nc3ccccc3C(=O)N12	.	-4.6	4.8	1.8	-40.5	66.6*
NC(=S)NN=Cc1nccc2c(C(F)(F)F)cccc12	3.4	81.3	62.1*	72.5*	?	-12.7
CC(C)NC(=O)Nc1ccc2c(c1)C(=O)N([C@H](C)CO)C[C@@H](C)[C@H](CN(C)Cc1ccc3c(c1)OCO3)OCCCC[C@@H](C)O2	.	.	.	4.3	-21.8[16.7 µM]	.
Cc1ccccc1CNC(=O)C1CCCN(c2nnc(C)c3c(C)n(-c4ccccc4)nc23)C1 (stereo not drawn)	3.4	-10.9	-3.1	94.6*	11.2	-11.4
c1ccc(CNCCCNCCCCNCCCNCc2ccccc2)cc1	-1.6	-23.0	9.4	86.0*	-10.5	-0.3
CC(C)NC(=O)Nc1cccc2c1O[C@@H](CN(C)S(=O)(=O)c1ccc(Cl)cc1)[C@@H](C)CN([C@@H](C)CO)C2=O	.	.	.	19.4	.	.
Cc1noc(C)c1S(=O)(=O)N(C)C[C@H]1OCCCC[C@@H](C)Oc2ccc(NC(=O)Nc3ccc(C(F)(F)F)cc3)cc2C(=O)N([C@@H](C)CO)C[C@@H]1C	.	.	.	.	67.2*[16.7 µM]	.
